This note sets out measurements from PubChem BioAssay (NCATS).

Results filed as inconclusive are left out. The source made the active and inactive calls. The call rests on the fitted dose curve; in most records, active means well fitted curve in the direction sought with a large enough effect; inconclusive means small, poorly fitted or top-dose-only effect, or another doubt; inactive means no such curve, though single readings can be large; an effect the other way counts as inactive or inconclusive.

Experiment [1] in a line: HPAF-II Cancer Cell Toxicity qHTS against the NCATS CANVASS Library (AID 1347346). Further: nearly all actives have a fitted effect of over 55% in size. Further: potency means the concentration at half of the fitted maximal effect. The method in brief: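 HPAF-II cells were seeded at 1000 cells/well, allowed to settle for 4 h at 37 degrees C, then exposed to compounds in an 11-point series for 72 h. Viability was read by CellTiter-Glo luminescence.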
The nature of experiment [2]: HPAF-II 24hr Apoptosis Induction qHTS against the NCATS CANVASS Library (AID 1347356). The method in brief:
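HPAF-II cells (500/well) in DMEM + 10% FBS were treated with an 11-point compound series for 24 hours at 37 degrees C. Caspase-3/7 activity was then read by Caspase-Glo DEVD luminescence after 15 min.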

The nature of experiment [3]: HEK293 18hr Apoptosis Induction qHTS against the NCATS CANVASS Library (AID 1347357). Further: potency means the concentration at half of the fitted maximal effect. The method in brief: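 HEK293 cells (500/well, DMEM + 10% FBS) treated with an 11-point series for 18 h at 37 degrees C. Caspase-3/7 activity read by Caspase-Glo luminescence after 15 min at room temperature.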
Experiment [4] can be described thus: HPAF-II 12hr Apoptosis Induction qHTS against the NCATS CANVASS Library (AID 1347358). The method in brief:
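HPAF-II cells (500/well, DMEM + 10% FBS) were exposed to compounds for 12 hours at 37 degrees C. Caspase-3/7 activity was then read by Caspase-Glo 3/7 luminescence after 15 min at room temperature.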

Experiment [5] is described as follows: HPAF-II 18hr Apoptosis Induction qHTS against the NCATS CANVASS Library (AID 1347360). The method in brief:
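HPAF-II cells at 500/well were exposed for 18 h at 37 C to an 11-point compound series. Caspase-3/7 activity was read by Caspase-Glo luminescence after 15 min at RT.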

A short description of experiment [6]: HEK293 12hr Apoptosis Induction qHTS against the NCATS CANVASS Library (AID 1347361). In short, it runs like this:
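HEK293 cells (500/well) were exposed to an 11-point qHTS concentration series for 12 hours at 37 degrees C. Caspase-3/7 activity was then read by DEVD-substrate luciferase luminescence after 15 min at room temperature.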

In experiment [7] the test system is NAD(P)H diaphorase (Clostridium kluyveri). Nature of the experiment: Diaphorse counterscreen qHTS: Assay Interference Panel against the NCATS CANVASS Library (AID 1347362). The method in brief: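 Clostridium kluyveri diaphorase in PBS with 0.01% Tween-20 was preincubated 15 min at room temperature in the dark with compounds (11-point series). Resorufin fluorescence (ex 525/20, em 598/25) was read 5 min after adding resazurin/NADH.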

In experiment [8] the target is Luciferin 4-monooxygenase (Photinus pyralis) (UniProt P08659). Nature of the experiment: Firefly luciferase counterscreen qHTS: Assay Interference Panel against the NCATS CANVASS Library (AID 1347363). Further: series mostly up to about 57 µM. In short, it runs like this:
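Purified P. pyralis luciferase was added to compounds (11-point series) preincubated 15 min at room temperature with substrate containing 0.013 mM D-luciferin and 0.013 mM ATP; luminescence was read after 5 min.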

Experiment [9] can be described thus: MCF7 Cancer Cell Toxicity qHTS against the NCATS CANVASS Library (AID 1347369). Further: potency means the concentration at half of the fitted maximal effect. In short, it runs like this:
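MCF7 cells (500/well) were exposed 72 h at 37 °C to compounds in an 11-point series. Viability was read as ATP content by CellTiterGlo luminescence.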

A short description of experiment [10]: qHTS for ATAD5 Antagonist screened against the NCATS CANVASS Library (AID 1347370). Further: nearly all actives have a fitted effect of over 65% in size. Further: potency means the concentration at half of the fitted maximal effect. The method in brief:
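HEK293T cells with a stably integrated ATAD5-controlled luciferase reporter were exposed to compounds (11-pt) alongside 10 uM 5-fluorouridine as ATAD5 stabilizer for 16hr at 37C. Viability was read by CellTiter-Fluor fluorescence, then ATAD5 by luminescence.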

Experiment [11] is described as follows: J3T Cancer Cell Toxicity qHTS against the NCATS CANVASS Library (AID 1347371). Further: potency means the concentration at half of the fitted maximal effect. The method in brief: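 J3T dog glioma cells (500 cells/well) were exposed to compounds in an 11-point series for 72 hr at 37C, 5% CO2. Cytotoxicity was read as ATP content by CellTiterGlo luminescence.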
Experiment [12] addresses Nuclear receptor subfamily 1 group I member 3 (Homo sapiens) (UniProt Q14994). Nature of the experiment: qHTS for Constitutive Androstane Receptor (CAR) Antagonist screened against the NCATS CANVASS Library (AID 1347372). Further: potency means the concentration at half of the fitted maximal effect. In short, it runs like this:
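HepG2 cells stably carrying hCAR and a CYP2B6-2.2kb luciferase reporter were exposed to compounds plus 50 nM CITCO for 24hr at 37C. CAR activity was read by ONE-Glo luminescence, with viability measured first by CellTiter-Fluor.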

The target is the same in experiment [13]. Nature of the experiment: qHTS for Constitutive Androstane Receptor (CAR) Agonist screened against the NCATS CANVASS Library (AID 1347373).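 Further: every well also contained 1.5 µM PK11195 alongside the test compound.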 The method in brief:
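HepG2 cells stably expressing hCAR and a CYP2B6-2.2kb luciferase reporter were treated for 24hr at 37C with compounds (11-point qHTS) in the presence of 1.5uM PK11195. Reporter activation was read by ONE-Glo luminescence.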

The nature of experiment [14]: qHTS for Hypoxia signaling pathway (HIF-1) agonists against the NCATS CANVASS Library (AID 1347375). In short, it runs like this:
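HRE-bla ME-180 cells (beta-lactamase reporter under hypoxia responsive element) in 0.5% dialyzed FBS medium, 5 h at 37C, then compound 17 h, 11-point qHTS series. CCF4-AM FRET substrate 2 h RT; 460/530 nm emission read.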

A short description of experiment [15]: 10-beta competent E. coli microbial cell viability qHTS against the NCATS CANVASS Library (AID 1347376). Further: series mostly up to about 46 µM. The method in brief:
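10-beta competent E. coli (0.9 OD culture diluted to 0.2 OD) exposed to compounds in an 11-point qHTS series, incubated overnight at 37C, 5% CO2. Viability read as ATP by BacTiter-Glo luminescence after 20 min at room temperature.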

Experiment [16] can be described thus: Cytotoxicity qHTS for assessment of Hepg2 cells membrane integrity screened against the NCATS CANVASS Library (AID 1347387). The method in brief:
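HepG2 cells (2000/well) attached overnight at 37C, then received compounds in an 11-point series at 0.59 nM - 46 uM final for 5 hr. LDH release was detected fluorometrically (ex 560/em 590 nm) with CytoTox-ONE reagent after 10 min at room temperature.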

Experiment [17] can be described thus: qHTS for Activators of p53 Stress Response Pathway screened against the NCATS CANVASS Library (AID 1347388). In short, it runs like this: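 p53RE-bla HCT-116 cells (4000/well) were plated 5 h at 37C, exposed to compounds for 16 h at 37C over an 11-point concentration series, then loaded with CCF4 for 2 h at room temperature; 460/530 nm emission ratio read.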

The nature of experiment [18]: qHTS for activators of dead-cell proteases activity screened against the NCATS CANVASS Library (AID 1347392).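 Further: luminescence from protease leaking out of membrane-damaged cells cleaving impermeant substrate; rising signal means more cytotoxicity.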 In short, it runs like this:
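HepG2 cells (2000/well) attached 18 h at 37C, then exposed 5 h to compounds (11-point qHTS). Dead-cell protease activity read as luminescence from cell-impermeant AAF-aminoluciferin substrate after 15 min at room temperature.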

Experiment [19] can be described thus: Viability qHTS for inhibitors of the SERCaMP assay screened against the NCATS CANVASS Library (AID 1347400). Further: nearly all actives have a fitted effect of over 70% in size. Further: potency means the concentration at half of the fitted maximal effect. In short, it runs like this:
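SH-SY5Y-GLuc SERCaMP MJH297-derived cells (1000 cells/well) were pre-incubated 4 h at 37C, then exposed to compounds for 48 h. Viability was read as CellTiter-Glo luminescence; bortezomib served as positive control.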

Chain of Luciferin 4-monooxygenase (Photinus pyralis) (P08659 whole entry, looked up): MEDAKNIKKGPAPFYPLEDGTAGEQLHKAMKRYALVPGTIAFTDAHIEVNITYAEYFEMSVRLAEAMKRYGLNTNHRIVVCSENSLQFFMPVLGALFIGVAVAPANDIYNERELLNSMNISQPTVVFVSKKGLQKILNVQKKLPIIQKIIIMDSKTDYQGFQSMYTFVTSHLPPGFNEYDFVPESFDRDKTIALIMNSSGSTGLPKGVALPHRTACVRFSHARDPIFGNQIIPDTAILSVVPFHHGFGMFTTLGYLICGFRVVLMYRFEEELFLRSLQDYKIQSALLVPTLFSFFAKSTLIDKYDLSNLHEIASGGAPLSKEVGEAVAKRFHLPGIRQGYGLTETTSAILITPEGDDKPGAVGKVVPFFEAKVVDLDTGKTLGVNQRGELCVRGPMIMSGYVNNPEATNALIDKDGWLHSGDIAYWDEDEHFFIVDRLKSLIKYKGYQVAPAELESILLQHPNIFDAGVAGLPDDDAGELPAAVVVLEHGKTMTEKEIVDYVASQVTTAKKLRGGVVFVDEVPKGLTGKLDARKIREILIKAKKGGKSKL
Chain of Nuclear receptor subfamily 1 group I member 3 (Homo sapiens) (Q14994 whole entry, looked up): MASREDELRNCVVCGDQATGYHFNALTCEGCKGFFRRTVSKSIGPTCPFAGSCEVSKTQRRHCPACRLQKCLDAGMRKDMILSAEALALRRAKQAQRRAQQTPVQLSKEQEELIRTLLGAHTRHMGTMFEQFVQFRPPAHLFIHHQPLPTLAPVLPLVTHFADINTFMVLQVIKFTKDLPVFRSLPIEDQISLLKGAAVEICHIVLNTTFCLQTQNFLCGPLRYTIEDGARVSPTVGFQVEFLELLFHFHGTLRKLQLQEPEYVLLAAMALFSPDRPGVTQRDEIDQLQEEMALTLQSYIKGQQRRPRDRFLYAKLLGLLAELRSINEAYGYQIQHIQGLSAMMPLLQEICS

As to `C/C(=C\[C@@H](C)CC/C=C/CC/C=C/C(=O)O)[C@H](O)[C@H](C)C(=O)CCCC1CC(=O)NC(=O)C1`, in experiment [1], the Potency was 6.68 µM (active). The call in [2], in experiment [6], in experiment [14], in experiment [15] and in experiment [16] was inactive. For the same molecule, the Potency entry in experiment [3], in experiment [4], in [5], in experiment [7], in [8] and in experiment [9] was “inactive” throughout. In addition, the Potency result in experiment [10], in experiment [11], in [12], in [13], in experiment [17] and in [18] was “inactive” in each case. The Potency entry in experiment [19] was “inactive”.

With `C=C(Cl)[C@](Cl)(CBr)CC[C@@H](Br)C(C)(C)Cl`, the Potency in experiment [1] was 6.68 µM (active); in [9] it was 6.59 µM (active); in experiment [10], 23.4 µM (active); in experiment [11], 4.18 µM (active). For the same molecule, the molecule was classed as inactive in [2], in experiment [6] and in experiment [15]. Besides, the Potency entry in [3], in experiment [4], in experiment [5], in experiment [7], in [8] and in experiment [12] was “inactive” each time. Further, the Potency entry in experiment [13], in experiment [17] and in experiment [19] was “inactive” throughout.

Take `C/C(=C\[C@@H](C)CC/C=C/CC/C=C/C(=O)O)[C@@H](O)[C@H](C)C(=O)CCCC1CC(=O)NC(=O)C1`: the Potency entry in experiment [1], in experiment [3], in experiment [4], in experiment [5], in [7] and in experiment [8] was “inactive” each time. For the same molecule, the Potency result in [9], in experiment [10], in [11], in [12], in experiment [13] and in experiment [17] was “inactive” throughout. Besides, the Potency result in experiment [18] and in experiment [19] was “inactive” each time. The result in [2], in experiment [6], in experiment [14], in experiment [15] and in experiment [16] was inactive.

Turning to `O=C1CC(c2ccc(O)cc2)Oc2cc(O)ccc21` (stereo not given), the Potency result in experiment [1], in experiment [3], in experiment [4], in experiment [5], in experiment [7] and in experiment [9] was “inactive” throughout. The Potency result in experiment [10], in experiment [11], in [12], in experiment [13], in experiment [17] and in [18] was “inactive” in each case. Further, in [19], the Potency entry is “inactive”. For the same molecule, the molecule was called inactive in experiment [2], in [6], in experiment [14], in experiment [15] and in experiment [16].

For the molecule `CC(=O)c1c(C)cc2c(c1O)C(=O)c1c(O)cc(O)cc1C2=O`, the Potency result in [1], in experiment [3], in experiment [4], in experiment [5], in experiment [7] and in experiment [8] was “inactive” each time. In addition, the Potency entry in [9], in experiment [10], in [11], in experiment [12], in [13] and in experiment [17] was “inactive” throughout. Besides, the Potency result in experiment [18] and in experiment [19] was “inactive” in each case. Besides, the result in [2], in [6], in experiment [14], in experiment [15] and in experiment [16] was inactive.

As to `CN1CC[C@@]2([C@@]34CCN(C)[C@@H]3Nc3ccccc34)c3ccccc3N[C@@H]12`, the Potency entry in experiment [1], in experiment [3], in experiment [4], in [5], in experiment [7] and in [8] was “inactive” in each case. In addition, the Potency entry in experiment [9], in experiment [10], in experiment [11], in experiment [12], in experiment [13] and in [17] was “inactive” throughout. Also, the Potency entry in experiment [18] and in experiment [19] was “inactive” in each case. In addition, the molecule was called inactive in [2], in [6], in experiment [14], in [15] and in experiment [16].

Take `C=C(C)C(=O)O[C@H]1C[C@@]2(C)OC(=CC2=O)/C(C)=C\[C@H]2OC(=O)C(=C)[C@H]12`: the Potency in experiment [1] was 6.68 µM (active); in experiment [3], 2.96 µM (active); in [9], 4.16 µM (active); in [10], 2.95 µM (active); in [11] it was 1.66 µM (active); in experiment [12], 11.7 µM (active). Further, the Potency in [19] was 4.8 µM (active). Moreover, the molecule was classed as inactive in experiment [2] and in [15]. Besides, the Potency result in experiment [4], in experiment [5], in [7], in experiment [8], in experiment [13] and in experiment [17] was “inactive” in each case.
